The list is not random: actives were taken first. Their share in the collection is about 19%.
TGFb inhibitor: qHTS for Inhibitors of TGF-b; HepG2 CAGA-GFP TGF-b/SMAD3 reporter, GFP fluorescence, 18 h; TGF-beta stimulated, 500 pg/mL final; Potency, µM (doses to about 46.1 µM), usual class: inhibitors; 410,000 compounds, 1.2% hits; further: nearly all actives have a fitted effect of over 65% in size
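TGF-beta reporter screen: HEPG2 CAGA-GFP, 1% FBS, 500 pg/mL TGF-beta final, 18 h; per-cell GFP summed per well; curves fitted and categorized by class.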
ASM inhibitor: Inhibitors of Secretory Acid Sphingomyelinase (S-ASM): qHTS. placental ASM, HMU-PC fluorogenic substrate, 60 min. Potency, µM (highest dose often 57.5 µM), hits mostly inhibitors. 340,000 compounds, 0.006% hits. Sphingomyelin phosphodiesterase (Homo sapiens), P17405
Target sequence (P17405 47-631 limits assumed): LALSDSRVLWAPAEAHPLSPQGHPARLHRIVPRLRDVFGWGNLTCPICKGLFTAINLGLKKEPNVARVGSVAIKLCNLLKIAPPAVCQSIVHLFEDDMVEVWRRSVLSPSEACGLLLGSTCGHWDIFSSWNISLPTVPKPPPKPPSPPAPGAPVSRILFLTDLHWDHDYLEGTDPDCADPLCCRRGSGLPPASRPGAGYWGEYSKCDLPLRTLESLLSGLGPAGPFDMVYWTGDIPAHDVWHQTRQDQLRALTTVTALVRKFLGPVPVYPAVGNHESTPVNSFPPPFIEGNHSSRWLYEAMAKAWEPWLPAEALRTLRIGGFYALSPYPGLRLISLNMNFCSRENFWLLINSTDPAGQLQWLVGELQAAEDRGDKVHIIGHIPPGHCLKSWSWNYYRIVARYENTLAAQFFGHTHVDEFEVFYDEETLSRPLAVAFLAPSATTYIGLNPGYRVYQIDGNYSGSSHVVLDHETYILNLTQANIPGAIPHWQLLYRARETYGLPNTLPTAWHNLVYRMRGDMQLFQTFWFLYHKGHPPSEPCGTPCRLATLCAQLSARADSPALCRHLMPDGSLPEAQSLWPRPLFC
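HMU-PC0 cleavage (9 uM final) by human placental ASM, 60 min at 37 °C following 10 min compound exposure at RT; stopped at pH 10, fluorescence Ex 386/Em 447 nm.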
TDP1 cell noCPT: qHTS for Inhibitors of human tyrosyl-DNA phosphodiesterase 1 (TDP1): qHTS in cells in absence of CPT; Potency, µM (series often up to 46.2 µM), hits mostly inhibitors; 420,000 compounds, 15% hits; DT40 Tdp1-/- hTDP1 cells, no CPT, ATP luminescence, 48 h; further: nearly all actives have a fitted effect of over 55% in size
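Cells were dispensed at 400 per well, compounds added by pin tool, plates incubated ≥48 hr at 37 °C, then CellTiter-Glo added for 30 min at room temperature before luminescence reading. Line: DT40 Tdp1-/- complemented with hTDP1; camptothecin omitted.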
IL1B secr inh: qHTS for Inhibitors of Inflammasome Signaling: IL-1-beta AlphaLISA Primary Screen. 360,000 compounds, 4.7% hits. activity change, % at 57.5 µM. THP-1 LPS/ATP IL-1B secretion, AlphaLISA, 16 h; hits give low values. AID 743279, 2014; in the data active means activity change below about -50%; inconclusive means mostly about -30% to -49%
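Secreted IL-1B measured by AlphaLISA bead assay after 16 h compound exposure of THP-1 cells; compounds (final up to 57.5 uM) added 1 h before LPS (250 ng/mL) and ATP (1.25 mM) stimulation; lower signal means less secretion.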
TDP1 cell CPT: qHTS for Inhibitors of human tyrosyl-DNA phosphodiesterase 1 (TDP1): qHTS in cells in presence of CPT | AID 686979, 2013 | 420,000 compounds, 12% hits | Potency, µM (highest dose often 46.2 µM), actives largely listed as inhibitors | chicken DT40 Tdp1-/-;hTDP1 cells + 20 nM CPT, ATP luminescence, 48 h; further: nearly all actives have a fitted effect of over 55% in size
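Chicken DT40 Tdp1-/- cells complemented with human TDP1, 400 cells/well, exposed to compounds plus 20 nM camptothecin for at least 48 h at 37 C; viability read as ATP content by CellTiter-Glo luminescence.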
HepG2 viability: qHTS for Inhibitors of TGF-b: Cytotox Counterscreen; AID 588856, 2011; 410,000 compounds, 0.76% hits; HepG2 CAGA-GFP viability, ATP luminescence, 18 h; Potency, µM (series often up to 46.1 µM), hits mostly cytotoxic
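CellTiter-Glo luminescence gave cytotoxicity after 18 hours at 37 degrees C. The cells were HepG2 CAGA-GFP in 1% FBS DMEM, stimulated with 500 pg/mL TGF-beta after compound addition. %Activity was normalised to no-cell wells (complete cell-killing) and DMSO (no toxicity), and curves were fitted and classified.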
Of the large screens only hits and unclear results are named; the others gave an inactive call. Unless noted, the call rests on the fitted dose curve; in most records, active means well fitted curve in the direction sought with a large enough effect; inconclusive means small, poorly fitted or top-dose-only effect, or another doubt; inactive means no such curve, though single readings can be large; an effect the other way counts as inactive or inconclusive.

CC(=NNC(=O)c1ccncc1)c1ccc2ccccc2c1O	TDP1 cell noCPT 4.6µM, TDP1 cell CPT 4.1µM
COc1ccccc1N1CCN(CCN2C(=O)C3CCCN3C2=O)CC1 (stereo not given)	none
COc1cccc(OCc2nc3ccccc3n2Cc2ccccc2C)c1	TGFb inhibitor inconclusive, TDP1 cell noCPT 11.6µM, TDP1 cell CPT 20.6µM (no result: ASM inhibitor, IL1B secr inh)
NC(=O)C1CCN(Cc2nc(-c3cccs3)no2)CC1	none
COc1ccccc1OCCNC(=O)CCS(=O)(=O)c1ccccc1	none
CC(C)C[C@H]1CN([C@@H](CC(C)C)CN2CCC[C@@H]2CN2C(=O)C(=O)NC[C@@H]2Cc2ccccc2)C(=O)C(=O)N1CC1CCCCC1	TGFb inhibitor 18µM, TDP1 cell noCPT inconclusive, IL1B secr inh inconclusive, TDP1 cell CPT inconclusive
O=C(CCS(=O)(=O)c1ccccc1)N(CCCN1CCOCC1)c1nc2c(F)cccc2s1	TGFb inhibitor inconclusive, TDP1 cell noCPT 2.91µM, IL1B secr inh -107.1, TDP1 cell CPT 2.31µM
O=C(NCC(c1ccco1)N1CCN(c2ccccc2F)CC1)C(=O)NC1CCCC1 (stereo not given)	TDP1 cell noCPT 9.2µM, TDP1 cell CPT inconclusive
O=C(CSc1ncnc2c1cnn2-c1ccccc1)Nc1ccc2c(c1)OCO2	none
O=C(NCc1ccc2c(c1)OCO2)C(=O)Nc1cc2c3c(c1)CC(=O)N3CCC2	none
N#Cc1cccc(NC(=O)c2cc(C3CCCCN3C(=O)c3ccccn3)on2)c1 (stereo not given)	TDP1 cell noCPT inconclusive, TDP1 cell CPT 23µM (no result: ASM inhibitor)
Cc1cccc(C(=O)N2CCC(=O)N(C(COCc3cccc(Cl)c3)Cc3ccccc3)CC2)c1 (stereo not given)	TGFb inhibitor inconclusive, TDP1 cell noCPT 16.4µM, TDP1 cell CPT inconclusive
O=C(COc1ccc2ccc(=O)oc2c1)Nc1c(Cl)cccc1C(F)(F)F	none
C=CCn1nc([N+](=O)[O-])nc1Sc1cccc2cccnc12	TGFb inhibitor 3.2µM, TDP1 cell noCPT 4.1µM, IL1B secr inh -99, TDP1 cell CPT 5.2µM, HepG2 viability 5.6µM
Cc1cc(Oc2ccc(Br)cc2)nc(SCC(=O)c2ccccc2)n1	TGFb inhibitor inconclusive, TDP1 cell noCPT 21µM, TDP1 cell CPT 23µM
Cc1ccc(/C(N)=N/OC(=O)Cc2ccccc2)cc1	none
CCOC(=O)N1CCC(NC(=O)c2cc(C(=O)Nc3cccc(C(F)(F)F)c3)ccc2CO)CC1	TGFb inhibitor inconclusive, TDP1 cell noCPT 3.26µM, TDP1 cell CPT 5.17µM
CCOCCCn1c(SCC(=O)Nc2ccccc2OC)nc2c(oc3ccccc32)c1=O	TDP1 cell noCPT 25.9µM, TDP1 cell CPT inconclusive (no result: ASM inhibitor, IL1B secr inh)
Cc1ccc2c(c1)C(c1ccncc1)=NNC(c1ccc(F)cc1)=N2	none
CCN(CC)S(=O)(=O)c1ccc(N2CCCC2)c(NC(=O)c2ccccc2OC)c1	TGFb inhibitor inconclusive, TDP1 cell noCPT 14.6µM, TDP1 cell CPT inconclusive
Cc1ccc(C)c(NC(=O)C(Sc2nncn2C)c2ccccc2)c1 (stereo not given)	none
COc1ccc(CNC(=O)Cn2c(=O)nc(-c3ccccc3F)c3cc(Cl)ccc32)cc1OC	none (no result: ASM inhibitor, IL1B secr inh)
COc1c2occc2c(OC)c2c(=O)cc(C)oc12	TDP1 cell noCPT inconclusive, TDP1 cell CPT inconclusive
COc1ccc(-c2ccc(CN3C(C(C)C)C(=O)N(Cc4cn(CC5CCCCC5)nn4)CCS3(=O)=O)cc2)cc1OC (stereo not given)	TDP1 cell noCPT 1.6µM, IL1B secr inh inconclusive, TDP1 cell CPT inconclusive (no result: ASM inhibitor)
O=C(c1cccs1)N1C[C@@H](O)[C@H](n2cc(-c3ccc(F)cc3)nn2)C[C@@H]1c1ccc(Cl)cc1	TGFb inhibitor inconclusive, TDP1 cell noCPT 23µM, TDP1 cell CPT inconclusive (no result: ASM inhibitor)
CN(C)C(=O)c1cc2c(c(-c3cccc(-c4ccccc4F)c3)n1)[C@@H](CCO)N(S(C)(=O)=O)C2	none (no result: TGFb inhibitor, ASM inhibitor, HepG2 viability)
O=c1cc(N2CCN(c3ccccc3)CC2)[nH]c(=O)n1-c1ccccc1	none
CCC(NC(=O)c1cc(COc2ccc(F)cc2Cl)on1)c1ccncc1 (stereo not given)	TDP1 cell noCPT 23µM, IL1B secr inh inconclusive, TDP1 cell CPT 23µM
COc1ccc(-n2nc(C(=O)O)c(=O)n(C)c2=O)cc1	TDP1 cell noCPT inconclusive (no result: ASM inhibitor, IL1B secr inh)
O=C(NCC(c1cccs1)N1CCOCC1)c1ccc(Cl)cc1 (stereo not given)	TDP1 cell noCPT inconclusive, TDP1 cell CPT inconclusive
CC(=O)C1=CCC(c2ccccc2)N(S(=O)(=O)c2ccccc2)C1 (stereo not given)	TDP1 cell noCPT 18µM, TDP1 cell CPT 29µM (no result: ASM inhibitor)
COc1cc(/C=C(\C#N)c2nc3ccccc3[nH]2)ccc1Oc1ccc([N+](=O)[O-])cn1	TGFb inhibitor inconclusive, TDP1 cell noCPT 21µM, IL1B secr inh inconclusive, TDP1 cell CPT 12µM
CCN(CC)S(=O)(=O)c1ccc2c(c1)nc(SCC(=O)N1CCCCCC1)n2-c1ccc(OC)cc1	TDP1 cell noCPT 23µM, IL1B secr inh inconclusive, TDP1 cell CPT 15µM
CCCCC(=O)NC(c1ccc(OC)cc1)c1ccc2cccnc2c1O (stereo not given)	TGFb inhibitor inconclusive, TDP1 cell noCPT 9.2µM, TDP1 cell CPT 5.8µM (no result: ASM inhibitor)
Cc1ccc(-n2c(CCC(=O)O)ccc2-c2cccs2)cc1Cl	none (no result: ASM inhibitor, IL1B secr inh)
COc1ccc(-c2cn3nc(N4CCCC(C(=O)Nc5cccc(OC)c5)C4)sc3n2)cc1 (stereo not given)	TGFb inhibitor inconclusive, TDP1 cell noCPT 23.1µM, TDP1 cell CPT 20.6µM (no result: ASM inhibitor, IL1B secr inh)
Cc1nn(-c2ccccc2)c2nc(-c3ccncc3)cc(C(=O)NCc3ccco3)c12	TGFb inhibitor inconclusive, TDP1 cell noCPT 18.4µM, TDP1 cell CPT inconclusive
COc1ccccc1OCCn1cc(/C=N/NC(N)=S)c2ccccc21	TDP1 cell noCPT 29µM, TDP1 cell CPT inconclusive
Cc1ccc(S(=O)(=O)/N=C2/NC(=O)/C(=C/c3cccnc3)S2)cc1	TDP1 cell noCPT 29µM, TDP1 cell CPT inconclusive
COc1ccc(C(c2nnnn2Cc2ccccc2)N2CCN(c3nc4ccccc4s3)CC2)cc1 (stereo not given)	TDP1 cell noCPT inconclusive, TDP1 cell CPT inconclusive
